The campaign covered roughly 96,000 compounds. About 100 (0.1%) were called active.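 The calls were made as follows: active = displacement above 50% at 20 µM plus a fluorescence interference ratio under 1.5; inactive = the rest.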 Only a selection was taken, and actives are over-represented in it overall. Entries with a potency or affinity are not part of this list.
Target: Bcl-2-like protein 10 (Homo sapiens) (UniProt Q9HD36)
Assay: Bcl-B/TR3 peptide binding disruption – biochemical, fluorescence polarization, FITC-TR3 peptide, selectivity assay for Bfl-1 inhibitor project, primary screen (AID 748);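 also: plate controls were wells without compound for no effect and wells lacking Bcl-B protein for full effect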
Settings: FP displacement of FITC-TR3 peptide from Bcl-B; at 20 µM; hits give high values

displacement, inactive:
NC(=O)c1cc(N)ccc1N1CCCC1 7.2%
COc1cccc(C(=O)NC2CC3CCCC(C2)N3CC(=O)Nc2ccc(N(C)C)cc2)c1 (stereo unspecified) 7.7%
COc1ccc(Cl)cc1N1C(=O)[C@@H]2C(c3cccc(OC)c3OC)=NO[C@@H]2C1=O 8.5%
CN(C)c1ccc2c(O)cc(=O)n(C)c2c1 13%
Cc1ccc(C)c(NC(=O)C2C(c3ccccc3)C2(Cl)Cl)c1 (stereo unspecified) -7.6%
CCOC(=O)C(C(=O)OCC)c1cc(Br)c2noc3c2c1C(=O)c1ccccc1-3 -31.4%
O=C(Nc1ccccc1C(=O)N1CCOCC1)c1noc2c1CCCC2 -1.4%
Cc1ccc(S(=O)(=O)N2CCCN(S(=O)(=O)c3ccc(C)c(C)c3)CC2)cc1C -11.3%
C=CCn1c(SCC(=O)Nc2ncc(Cc3cc(Cl)ccc3Cl)s2)nnc1-c1ccncc1 -3.4%
CC1CCCN(C(=O)c2ccc3c(c2NCCO)C(=O)c2ccccc2C3=O)C1 (stereo unspecified) 37%
CCn1nc(C)c(NC(=O)CCSc2nc(-c3ccco3)cc(C(F)(F)F)n2)c1C -7%
COc1ccc(OCCCC(=O)NC(C)c2ccccc2)cc1 (stereo unspecified) 3.5%
CCN(CC)S(=O)(=O)c1cc(C(=O)Nc2ccc(Cl)cn2)ccc1C -1.9%
COc1cccc(NC(=O)c2cnsn2)c1 6.3%
CC1(C)OC(=O)C(=CNc2ccccc2F)C(=O)O1 5.4%
Cc1ccc(NC(=O)c2noc3c2CCCCC3)cc1 -10.5%
O=c1[nH]c(=O)n(C2CCCO2)cc1Br (stereo unspecified) -6.3%
O=C(C1CCCN(Cc2ccncc2)C1)N1CCc2ccccc2C1 (stereo unspecified) -14.9%
Cc1ccccc1C1CC(=O)NC2=C1C(=O)CCC2 (stereo unspecified) -1.2%
COc1ccc(Cl)cc1C(=O)Nn1c(C)nc2ccccc2c1=O -6.8%
OC1CCN(c2ncnc3nc[nH]c23)CC1 2.2%
O=C(CCc1nc2ccccc2s1)OCC(=O)N1CCN(C(=O)c2ccco2)CC1 -8%
CCCCn1c(CCC(=O)O)ccc1-c1cccs1 4.3%
CC(=O)Nc1ccc(NC(=O)C(C)n2nc([N+](=O)[O-])c(Br)c2C)cc1 (stereo unspecified) -5.9%
COc1cc(C2CC(=O)NC3=C2C(=O)CC(C)(C)C3)cc(OC)c1O (stereo unspecified) -3.3%
CCSc1nc(N)c2c3c(sc2n1)CN(C)CC3 1.8%

Source: PubChem BioAssay AID748 (Sanford-Burnham Center for Chemical Genomics, 2007)
